Screening data from PubChem BioAssay.
ASM inhibitor = Inhibitors of Secretory Acid Sphingomyelinase (S-ASM): qHTS; Sphingomyelin phosphodiesterase (Homo sapiens), P17405; placental ASM, HMU-PC fluorogenic substrate, 60 min; Potency, µM (doses to about 57.5 µM), for inactives: at the top dose activity change, negative = inhibition, actives largely listed as inhibitors; actives 0.006% (n = 340,000); AID 504937, 2011; active = well fitted inhibition curve with a large enough effect; inconclusive = small, poorly fitted or top-dose-only effect; inactive = no such curve, though single readings can be large or run the other way; also: potency is read from the fitted curve at half-maximal effect
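Steps: dispense placental human ASM, pin compound, wait 10 min at room temperature, add HMU-PC0 substrate at 9 uM final, incubate 60 min at 37 °C, add stop solution raising pH to 10, read fluorescence.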
TSHR antag = Antagonists of the Thyroid Stimulating Hormone Receptor: HTS campaign. Thyrotropin receptor (Homo sapiens), P16473. actives 0.2% (n = 330,000). activity change, negative = inhibition, % at 11.5 µM. TSHR-expressing cells, TSH-stimulated cAMP HTRF, 2 h; stronger effect = lower value;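 active = activity change below a set negative limit, meaning inhibition stronger than a set level, cut at about -70% in these data; inconclusive = activity change between two set negative limits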; also: % is scaled to controls: 0 for no effect and ±100 for the full control effect
Target sequence (P16473 whole entry, looked up): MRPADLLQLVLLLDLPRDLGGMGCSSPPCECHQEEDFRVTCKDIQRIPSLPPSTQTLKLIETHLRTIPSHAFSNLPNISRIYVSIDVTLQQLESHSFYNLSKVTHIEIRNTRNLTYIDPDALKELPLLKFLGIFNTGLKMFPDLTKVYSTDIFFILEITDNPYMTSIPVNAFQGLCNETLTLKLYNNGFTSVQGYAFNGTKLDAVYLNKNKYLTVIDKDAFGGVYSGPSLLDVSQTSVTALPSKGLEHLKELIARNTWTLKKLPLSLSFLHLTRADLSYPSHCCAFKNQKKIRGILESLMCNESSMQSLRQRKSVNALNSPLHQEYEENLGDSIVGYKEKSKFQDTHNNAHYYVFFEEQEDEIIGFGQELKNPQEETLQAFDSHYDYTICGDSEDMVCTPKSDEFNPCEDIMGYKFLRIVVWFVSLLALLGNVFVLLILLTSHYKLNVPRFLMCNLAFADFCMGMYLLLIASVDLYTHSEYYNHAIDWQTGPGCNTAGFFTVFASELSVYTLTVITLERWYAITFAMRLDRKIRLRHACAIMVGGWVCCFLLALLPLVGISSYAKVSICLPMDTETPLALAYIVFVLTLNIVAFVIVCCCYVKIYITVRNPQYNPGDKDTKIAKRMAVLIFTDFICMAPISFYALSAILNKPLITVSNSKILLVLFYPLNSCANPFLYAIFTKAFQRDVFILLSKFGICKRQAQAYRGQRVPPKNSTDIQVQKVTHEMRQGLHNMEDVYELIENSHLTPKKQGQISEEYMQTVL
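TSHR-expressing cells, 200/well, pre-treated with compound, then stimulated with EC80 TSH (4nM final) for 2 hours at 37 deg C. cAMP measured by competitive HTRF: anti-cAMP cryptate antibody in lysis buffer plus cAMP-d2, read after 30 minutes at room temperature.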
CtBP-E1A blk = qHTS Assay for Inhibitors of the CtBP/E1A Interaction | CtBP / adenovirus E1A interaction (AlphaScreen) | AlphaScreen GST-E1A/His-CtBP binding, 1536-well; stronger effect = lower value | activity change, % (test concentration not listed) | actives 0.49% (n = 340,000); also: % is scaled to controls: 0 for no effect and ±100 for the full control effect
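Protein mix (5X: 125 nM each GST-E1A, His-CtBP) was incubated with pinned compound 2 h at 37 deg C in dark, in 50 mM Tris pH 8.0 buffer with 300 mM NaCl. Glutathione donor and nickel acceptor beads followed; AlphaScreen signal read after 1 h.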
BCR signal inh = qHTS Assay to Find Inhibitors of Chronic Active B-Cell Receptor Signaling; ABC-DLBCL IkBa-CBG/CBR reporter, luminescence ratio, 4 h; Potency, µM (titrated, usually from 46.1 µM), for the others: top-dose activity change, negative = inhibition, hits mostly inhibitors; actives 0.05% (n = 340,000); active = well fitted inhibition curve with a large enough effect in the signal ratio, with a control signal flat, not every such curve was filed as active; inconclusive = small, poorly fitted or top-dose-only effect, or effect the other way, or a change in a side signal; the % refers to the signal ratio;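 also: potency is read from the fitted curve at half-maximal effect; plate controls were basal doxycycline-induced cells for no effect and cells given 10 µM MG132 for full effect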
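Compounds up to 46 uM were incubated four hours with TMD8 cells whose green CBG68 luciferase is fused to IkappaBalpha; red CBR luminescence normalised the signal, and concentration-effect curves were fitted to fusion, red and ratio data.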
Six1-Eya2 blk = qHTS Assay for Inhibitors of the Six1/Eya2 Interaction; AlphaScreen GST-Six1/His-Eya2 binding, biochemical; stronger effect = lower value; activity change, % (no concentration beside the values); actives 0.56% (n = 360,000); AID 651725, 2012; also: % is scaled to controls: 0 for no effect and ±100 for the full control effect
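GST-Six1 + His-Eya2 (5X stock: 250/500 nM); Tris pH 8.0, 300 mM NaCl, 0.05% BSA, 0.02% Tween 20; GSH donor/Ni acceptor beads; 1 h 37 °C dark; AlphaScreen readout.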
An asterisk follows results filed as active. Compounds with a hit are over-represented: about 0.85% of the library has one in this group of screens. Rule as the data show it, unless noted: active = activity change below about -65%; inconclusive = mostly about -30% to -63%; inactive = weaker than that.

O=[N+]([O-])c1c(NCCCO)cc(Sc2nc3ccccc3s2)c2nonc12 was read as ASM inhibitor -2%, TSHR antag -94*, CtBP-E1A blk 0, BCR signal inh inconclusive and Six1-Eya2 blk inconclusive.
For Oc1ccc(F)c2cccnc12 the results were ASM inhibitor 4%, TSHR antag 0, CtBP-E1A blk 1, BCR signal inh -25% and Six1-Eya2 blk -81*.
For O=C(NCCc1ccc(Cl)cc1)c1ccc(CSCc2cccc(Cl)c2)o1 the results were BCR signal inh 1%.
For CCCC(=O)NC(c1ccc(C)cc1)c1ccc2cccnc2c1O (stereo not drawn) the results were ASM inhibitor -1%, TSHR antag -10, CtBP-E1A blk -90*, BCR signal inh -3% and Six1-Eya2 blk -66*.
`COc1ccc(-n2c(/C=C/c3cccc4ccccc34)nc3ccccc3c2=O)cc1Cl` gave BCR signal inh -14%.
O=C(Oc1ccc(Cl)c2cccnc12)c1cccnc1 was read as ASM inhibitor -2%, TSHR antag 20, CtBP-E1A blk -82*, BCR signal inh inconclusive and Six1-Eya2 blk -93*.
O=C(O)CC(C(=O)O)N1C(=O)/C(=C/c2ccc(-c3nc4ccccc4s3)o2)SC1=S (stereo not drawn) was read as ASM inhibitor -4%, TSHR antag 6, CtBP-E1A blk inconclusive, BCR signal inh -18% and Six1-Eya2 blk -77*.
For c1cncc(-c2nc(NCCCn3ccnc3)c3ccccc3n2)c1 the results were ASM inhibitor -1%, TSHR antag 1, CtBP-E1A blk -11, BCR signal inh inconclusive and Six1-Eya2 blk -73*.
For CC[n+]1c(/C=C/N(C)c2ccccc2)n(-c2ccccc2)c2ccc(-c3nc4ccccc4s3)cc21 the results were ASM inhibitor 78%, TSHR antag -98*, CtBP-E1A blk -10, BCR signal inh inconclusive and Six1-Eya2 blk -18.
COc1ccc(CC(N)c2csc(Nc3nccc(C(F)(F)F)n3)n2)cc1 (stereo not drawn) was read as CtBP-E1A blk -17 and Six1-Eya2 blk -7.
`O=C(O)CSC(=S)N1CCCC1` gave ASM inhibitor 2%, TSHR antag 0, CtBP-E1A blk 7, BCR signal inh 10% and Six1-Eya2 blk 3.
Screening N#Cc1cccc(NC(=O)CSc2nnc(-c3n[nH]c4ccccc34)o2)c1 returned ASM inhibitor -7%, TSHR antag -1, CtBP-E1A blk -87*, BCR signal inh 7% and Six1-Eya2 blk -26.
`Cc1ccc(C(=O)N2CCc3cc(CNC(=O)c4ccnn4C)ccc32)cc1` gave BCR signal inh -17%.
For CCOC(=O)CSc1nc2cc3c(cc2c(=O)n1CCCC(=O)NCCc1ccc(OC)c(OC)c1)OCO3 the results were BCR signal inh -26%.
Screening O=C(O)CCN1C(=O)/C(=C/c2ccc(-c3nc4ccccc4s3)o2)SC1=S returned ASM inhibitor -11%, TSHR antag -12, CtBP-E1A blk -27, BCR signal inh inconclusive and Six1-Eya2 blk inconclusive.
For CC(=O)NCc1cc(Cl)c2cccnc2c1O the results were TSHR antag -2 and BCR signal inh inconclusive.
`CCc1ccc(Nc2nc(-c3cc4cccc(OC)c4oc3=O)c(CC)s2)cc1` gave BCR signal inh -30%.
`C/C(=N/NC(N)=S)c1ccc(Br)s1` gave ASM inhibitor -3%, TSHR antag -3, CtBP-E1A blk 0, BCR signal inh 20µM* and Six1-Eya2 blk -2.
Screening O=C(COc1ccc2ccccc2c1)NCC(=O)N/N=C/c1ccco1 returned ASM inhibitor 5%, TSHR antag -1, CtBP-E1A blk 2, BCR signal inh inconclusive and Six1-Eya2 blk 0.
For Cc1ccc(OCc2nc(-c3ccccn3)n[nH]2)cc1 the results were ASM inhibitor 3%, TSHR antag 0, CtBP-E1A blk -98*, BCR signal inh inconclusive and Six1-Eya2 blk -92*.
`CC(=O)NC(c1ccc(Cl)cc1Cl)c1ccc2cccnc2c1O` (stereo not drawn) gave ASM inhibitor -4%, TSHR antag 20, CtBP-E1A blk -88*, BCR signal inh inconclusive and Six1-Eya2 blk -90*.
Screening O=C(NC(C(=O)N/N=C/c1cc([N+](=O)[O-])ccc1O)c1n[nH]c(=O)c2ccccc12)c1ccccc1 (stereo not drawn) returned ASM inhibitor inconclusive, TSHR antag -24, CtBP-E1A blk -88*, BCR signal inh 0% and Six1-Eya2 blk -90*.
Screening CCOc1ccc(C2C(=O)N(C3CCCCCC3)CC(=O)N2CCc2ccccc2)cc1OC (stereo not drawn) returned BCR signal inh -7%.
`O=C(CCCn1c(=O)[nH]c2ccccc2c1=O)NCc1ccccc1Cl` gave BCR signal inh -5%.
Screening COc1ccc(NS(=O)(=O)c2ccc3ccccc3c2)c2ncccc12 returned ASM inhibitor 0%, TSHR antag -6, CtBP-E1A blk inconclusive, BCR signal inh 3.2µM* and Six1-Eya2 blk -26.
For Cc1ccc(N2CC(NC(=O)C3CC3)CC2=O)cc1C (stereo not drawn) the results were BCR signal inh -21%.
`O=C(NC(Nc1nc2ccc([N+](=O)[O-])cc2s1)(C(F)(F)F)C(F)(F)F)c1cccnc1` gave ASM inhibitor -7%, TSHR antag inconclusive, CtBP-E1A blk -19, BCR signal inh inconclusive and Six1-Eya2 blk 5.
Screening Cc1cccc(-c2ccc3ncnc(NCc4cc(C)cs4)c3c2)c1 returned TSHR antag -16 and BCR signal inh -16%.
Screening O=C(O)c1cccc(-n2cccc2/C=C2/NC(=O)N(c3ccc(Cl)cc3)C2=O)c1 returned ASM inhibitor 2%, TSHR antag 10, CtBP-E1A blk inconclusive, BCR signal inh inconclusive and Six1-Eya2 blk -76*.
CCCCC(CC)CNC(=O)CN1C(=O)CSc2ccc(S(=O)(=O)N3CCOCC3)cc21 (stereo not drawn) was read as BCR signal inh -3%.
Screening COCCCn1c(=O)c2sccc2n(Cc2cccc(C)c2)c1=O returned ASM inhibitor -1%, TSHR antag -131*, BCR signal inh 0% and Six1-Eya2 blk -2.
COCc1nc2ccccc2n1Cc1ccc(C(C)(C)C)cc1 was read as BCR signal inh -29%.
For Cc1ccc(C(=O)O)cc1N1C(=O)c2cccc3c([N+](=O)[O-])ccc(c23)C1=O the results were ASM inhibitor -5%, TSHR antag -73*, CtBP-E1A blk -8, BCR signal inh inconclusive and Six1-Eya2 blk inconclusive.
